From PubChem BioAssay (NCATS)
Active and inactive are the calls of the source. The rule behind the calls is not given here.

Tested on: HIV-1 nucleocapsid protein NCp7 (binding to TG oligonucleotide)
Assay: HIV Nucleocapsid (AID 346);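 note: potency is for inhibitors that block NC binding and lower polarization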
Details: HIV-1 NC / fluorescein-TGTGTGTG probe, fluorescence polarization
In short: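 10 nM TG4xF probe with 100 nM nucleocapsid protein in high-salt Hepes pH 7.5 (250mM NaCl) containing 1uM ZnCl2 and reducing agents. Compound inhibition of binding was read as fluorescein polarization after 1 hr at room temperature.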
Potency is the fitted concentration of half-maximal effect.

SMILES	Potency
O=c1c(-c2ccc(Cl)cc2)nc2cnc(Oc3ccccc3)nc2n1C1CC1	> 20 µM (inactive)
O=C(c1csnn1)N1CCC[C@@]2(CCN(c3ncccn3)C2)C1	> 20 µM (inactive)
COc1ccc2[nH]cc(CCNc3ccnc(-c4ccccc4C(F)(F)F)n3)c2c1	> 20 µM (inactive)
COc1ccccc1-c1cncnc1NCCc1cnc[nH]1	> 20 µM (inactive)
COc1ccc(C(=O)N2CCC3(CCCN(C(=O)NC(C)C)C3)CC2)cc1	> 20 µM (inactive)
Cc1cccc(CNc2ncnc3ccc(-c4ccc5c(c4)OCO5)cc23)c1	> 20 µM (inactive)
CN(C)c1ncc2nc(-c3ccccc3)c(=O)n(C3CC3)c2n1	> 20 µM (inactive)
COCCn1c(=O)c(-c2ccc(OC)cc2)nc2cnc(N3CCOCC3)nc21	> 20 µM (inactive)
COc1ccccc1-c1ccc2ncnc(NCc3cccnc3)c2c1	> 20 µM (inactive)
CS(=O)(=O)Nc1cccc(-c2nc(N3CCNCC3)c3ccccc3n2)c1	> 20 µM (inactive)
COc1cccc(Nc2ncc3nc(-c4ccc(F)cc4)c(=O)n(CCC#N)c3n2)c1	> 4 µM (inactive)
Cc1noc(C)c1C(=O)N1CCC[C@@]2(CCN(C(=O)NC(C)C)C2)C1	> 20 µM (inactive)
Cc1cnc(CNc2ncnc3ccc(-c4ccoc4)cc23)cn1	> 20 µM (inactive)
O=C(c1cccc(F)c1)N1CCC2(CC1)CCN(c1ccc(-c3ccccc3)cc1)CC2	> 20 µM (inactive)
CCNc1ncc2nc(CCc3ccccc3)c(=O)n(CCC#N)c2n1	> 20 µM (inactive)
Cn1cccc1C(=O)N1CCC2(CCCN(c3ccccn3)C2)CC1	> 20 µM (inactive)
COc1ccc(NC(=O)N2CCCC3(CCN(C(=O)c4cnccn4)CC3)C2)cc1	> 20 µM (inactive)
CN(C)C(=O)c1ccc(-c2nccc(N(C)Cc3ccco3)n2)cc1	> 20 µM (inactive)
COc1ccc2[nH]cc(CCNc3nc(-c4c(C)noc4C)nc4ccccc34)c2c1	> 20 µM (inactive)
O=c1c(-c2cccs2)nc2cnc(Oc3ccccc3)nc2n1C1CC1	> 20 µM (inactive)

SMILES	Potency
COC(=O)N1CCC2(CCN(Cc3nccs3)CC2)CC1	> 20 µM (inactive)
CN1CCN(c2ncnc3ccc(-c4ccccc4C(F)(F)F)cc23)CC1	> 20 µM (inactive)
Cc1nc2cnc(N3CCOCC3)nc2n(C)c1=O	> 20 µM (inactive)
COc1ccccc1CN1CCCC2(CCN(C(=O)c3c(C)noc3C)CC2)C1	> 20 µM (inactive)
CN1CCN(c2ncnc3ccc(-c4ccc(C(=O)N(C)C)cc4)cc23)CC1	> 20 µM (inactive)
c1ccc(CNc2nc(-c3ccc4c(c3)OCO4)nc3ccccc23)cc1	> 20 µM (inactive)
COc1ccc(CNc2nc(-c3cccnc3)nc3ccccc23)c(OC)c1	> 20 µM (inactive)
COc1cccc(Cn2c(=O)c(CCc3ccccc3)nc3cnc(OC)nc32)c1	> 20 µM (inactive)
COc1ccccc1-c1cncnc1N(C)Cc1ccco1	> 20 µM (inactive)
O=C(c1cnccn1)N1CCC2(CC1)CN(c1cccc(-c3ccccc3)c1)C2	> 20 µM (inactive)
COc1ccccc1CN1CCC2(CC1)CCN(C(=O)c1ccco1)CC2	> 20 µM (inactive)
CNc1cc(-c2c(C)noc2C)ncn1	> 20 µM (inactive)
CC(=O)N1CCC2(CC1)CCN(c1ccncc1)CC2	> 20 µM (inactive)
COc1ccccc1CN1CC2(CCN(C(=O)c3ccncc3)CC2)C1	> 20 µM (inactive)
COc1ccc(-n2c(=O)c(-c3cc(F)cc(F)c3)nc3cnc(N4CCOCC4)nc32)cc1	> 20 µM (inactive)
COc1ccc(C(=O)N2CCC3(CCN(C(=O)Nc4cccc(F)c4)CC3)CC2)cc1	> 20 µM (inactive)
CN(C)Cc1ccccc1-c1cc(NCc2ccccc2)ncn1	> 20 µM (inactive)
Cc1noc(C)c1-c1nc(NCc2cccs2)c2ccccc2n1	> 20 µM (inactive)
N#Cc1cccc(NC(=O)N2CC[C@@]3(CCCN(S(=O)(=O)c4ccccc4)C3)C2)c1	> 20 µM (inactive)
O=c1cnc2cnc(Oc3cccc(Cl)c3)nc2n1Cc1ccc(F)cc1	> 20 µM (inactive)
